This is an account of results in PubChem BioAssay (NCATS).

Unmarked numbers belong to inactive results. Records with an inconclusive call do not appear. Activity calls are given as the source filed them. Calls come from the whole dose curve; as a rule, active = well fitted curve in the direction sought with a large enough effect; inconclusive = small, poorly fitted or top-dose-only effect, or another doubt; inactive = no such curve, though single readings can be large; an effect the other way counts as inactive or inconclusive. Where a SMILES comes first, the peptide text is derived from it.

Assay [1] has as its target Glutathione peroxidase 1 (Homo sapiens) (UniProt P07203). The experiment in a line: Primary qHTS Assay for Inhibitors of Recombinant Selenoprotein Glutathione Peroxidase 1 (GPX1) (AID 1845191). For activity, negative = inhibition: % is set by controls: 0 for no effect and ±100 for the full control effect. Note: nearly all actives have a fitted effect of over 65% in size. A digest of the protocol:
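GR-coupled assay: compounds preincubated 30 min at room temperature with GPX1, then reaction started with CHP; final 10 nM GPX1, 1 mM GSH, 0.5 mM CHP, 0.5 mM NADPH, 100 nM GR, 0.01% BSA, pH 7.5 Tris buffer. NADPH fluorescence (340/450 nm) read at 0 and 15 min.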
Background: In qHTS, concentration-response curves come from the screen itself.

The target in assay [2] is Phospholipid hydroperoxide glutathione peroxidase GPX4 (Homo sapiens) (UniProt P36969). The experiment in a line: Primary qHTS Assay for Inhibitors of Recombinant Selenoprotein Glutathione Peroxidase 4 (GPX4) (AID 1845192). For activity change, negative = inhibition: series mostly up to about 50 µM; % is set by controls: 0 for no effect and ±100 for the full control effect. Note: nearly all actives have a fitted effect of over 65% in size. A digest of the protocol:
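GR-coupled assay: recombinant GPX4 preincubated 30 min with compound at room temperature; final 200 nM GPX4, 1 mM GSH, 0.5 mM cumene hydroperoxide, 0.5 mM NADPH, 100 nM GR, 0.01% BSA, pH 7.5 Tris. NADPH fluorescence (340/450 nm) read at 0 and 15 min.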

The target in assay [3] is Luciferin 4-monooxygenase (Photinus pyralis) (UniProt P08659). The experiment in a line: Primary firefly luciferase (FLuc) qHTS assay for identification of artifact compounds. (AID 1845220).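 For activity change, negative = inhibition: series mostly up to about 54 µM; plate controls were DMSO vehicle for no effect and no enzyme for full effect.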 Note: nearly all actives have a fitted effect of over 60% in size. The method in brief:
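D-luciferin and ATP (10 uM each, final) in Tris acetate buffer pH 7.6 were incubated with compounds for 15 min at room temperature. The reaction was started with 10 nM Photinus pyralis luciferase and luminescence read after 5 min. Percent inhibition was fitted to a 4-parameter Hill equation.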

Assay [4] in a line: Primary fluorescence-based thiol-reactive (MSTI) qHTS assay for identification of artifact compounds. (AID 1845221).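 For activity change, negative = thiol reactive: series mostly up to about 54 µM; thiol-reactive compounds lower the probe fluorescence signal.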 Note: nearly all actives have a fitted effect of over 65% in size. Note: potency is the fitted concentration of half-maximal effect. A digest of the protocol:
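qHTS titration of compound; 4 uM MSTI, PBS pH 7.4, 2% DMSO; 1 h RT, dark; fluorescence 525/598 nm; normalized to Acetyl-MSTI and MSTI; 4-parameter Hill fit.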

The test system of assay [5] is Nanoluciferase (engineered Oplophorus gracilirostris luciferase). Nature of the assay: Primary Nanoluciferase (NLuc) qHTS assay for identification of artifact compounds. (AID 1845222).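 Note: series mostly up to about 54 µM; 0% = DMSO and -100% = no enzyme.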 A digest of the protocol:
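Diluted conditioned medium from NLuc-expressing S16 cells treated with compounds for 15 min at room temperature, then Nano-Glo substrate added; luminescence read after 5 min. Percent inhibition versus no-enzyme and DMSO controls fitted to 4-parameter Hill equation.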

Phospholipid hydroperoxide glutathione peroxidase GPX4 (Homo sapiens), sequence (P36969 whole entry, looked up): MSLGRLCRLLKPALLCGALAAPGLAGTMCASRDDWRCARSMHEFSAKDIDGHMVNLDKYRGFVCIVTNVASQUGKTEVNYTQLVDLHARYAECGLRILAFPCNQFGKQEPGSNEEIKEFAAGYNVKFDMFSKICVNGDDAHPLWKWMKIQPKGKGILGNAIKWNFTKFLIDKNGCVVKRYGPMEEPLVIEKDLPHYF
Glutathione peroxidase 1 (Homo sapiens), sequence (P07203 whole entry, looked up): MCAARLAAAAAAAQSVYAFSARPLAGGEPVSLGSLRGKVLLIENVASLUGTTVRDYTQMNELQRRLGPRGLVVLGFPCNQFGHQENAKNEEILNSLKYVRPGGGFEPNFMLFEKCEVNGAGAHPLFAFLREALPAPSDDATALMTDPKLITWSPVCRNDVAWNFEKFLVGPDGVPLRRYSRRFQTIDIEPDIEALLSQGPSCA

On to `C[C@@H]1CC[C@]2(C(=O)O[C@@H]3O[C@H](CO[C@@H]4O[C@H](CO)[C@@H](O)[C@H](O)[C@H]4O)[C@@H](O)[C@H](O)[C@H]3O)CC[C@]3(C)C(=CCC4[C@@]5(C)CC[C@H](O)[C@](C)(C(=O)O)C5CC[C@]43C)[C@@H]2[C@]1(C)O` (stereo not given in full), for which the Potency result in assay [1] and in assay [2] was “inactive” throughout. Moreover, the activity change, negative = inhibition in assay [3] was -0.663% [at 11.6 µM]. Further, the activity change, negative = thiol reactive in assay [4] was 22.8% [at 11.5 µM]. The activity, negative = inhibition in assay [5] was 2.17% [at 11.6 µM].

Turning to `CC1CCC23COC(=O)C2=CC(O)CC3C1(C)CCc1ccoc1` (stereo not given), the Potency entry in assay [1], in assay [2], in assay [3], in assay [4] and in assay [5] was “inactive” each time.

For `C=C(C(=O)O)[C@@H]1CC[C@@]2(C)CCC[C@@](C)(O)[C@@H]2C1`, the Potency entry in assay [1], in assay [2], in assay [3], in assay [4] and in assay [5] was “inactive” each time.

As to `O=c1[nH]ccc2nc(-c3ccc(CN4CCC(c5nc(-c6ccccn6)n[nH]5)CC4)cc3)c(-c3ccccc3)cc12`, the Potency result in assay [1], in assay [2], in assay [3], in assay [4] and in assay [5] was “inactive” in each case.

Take `C/C=C/C=C/[C@@H]1O[C@](O)([C@H](CC)C(=O)NC/C=C/C=C(\C)[C@@H](OC)[C@@H](C)[C@@H]2O[C@H](/C=C/C=C/C=C(\C)C(=O)c3c(O)ccn(C)c3=O)[C@H](O)[C@@H]2O)[C@H](O)[C@H](O)C1(C)C`: the Potency entry in assay [1] and in assay [2] was “inactive” throughout. Also, in assay [3], the outcome was “inactive [at 11.6 µM]”. Also, the activity change, negative = thiol reactive in assay [4] was 94.3% [at 11.5 µM]. The activity, negative = inhibition in assay [5] was -0.199% [at 11.6 µM].

As to `COc1c2c(c(C)c3c1C(=O)OC3)OC1(C)CC(O)C34OC(O)(CCC3(C)C1C2)OC4(C)C` (stereo not given), the Potency entry in assay [1], in assay [2], in assay [3], in assay [4] and in assay [5] was “inactive” in each case.

On to `N#CN1CCC[C@@H](n2nc(-c3ccc(Oc4ccc(F)cc4F)cc3)c(C(N)=O)c2N)C1`, for which the Potency entry in assay [1], in assay [2], in assay [3], in assay [4] and in assay [5] was “inactive” each time.

For the compound `O=C(O)C(Cc1ccccc1)NC(=O)C1CCCN1` (stereo not drawn) (H-Pro-Phe-OH; configuration not given here), the Potency result in assay [1], in assay [2], in assay [3], in assay [4] and in assay [5] was “inactive” each time.

Take `C[C@@H]1C[C@H]2OC(=O)[C@@]3(C)CCC[C@](C)(C23)[C@@]1(O)CCC1=CC(=O)OC1O` (stereo not given in full): the Potency result in assay [1], in assay [2], in assay [3] and in assay [5] was “inactive” each time. Further, the Potency in assay [4] was 3.29 µM (active).

With `C=C(CC/C=C(\C)C(=O)O)C1(O)CC=C(C)CC1` (stereo not given), the Potency entry in assay [1], in assay [2], in assay [3], in assay [4] and in assay [5] was “inactive” each time.

Take `CC(C)C1CCC(CO)=CC1/C=C(\CO)C(=O)OCC1(O)CCC(C(C)C)C2C=C(C(=O)O)COC(=O)C21` (stereo not given): the Potency entry in assay [1], in assay [2], in assay [3], in assay [4] and in assay [5] was “inactive” in each case.

In the case of `COCc1c(O)c(C(=O)O)c(C)c2c1OC(=O)c1c(C)cc(O)c(CO)c1O2`, the Potency result in assay [1], in assay [2], in assay [3] and in assay [5] was “inactive” throughout. The Potency in assay [4] is 5.21 µM (active).

Turning to `O=C(OC[C@H]1O[C@@H](Oc2ccccc2COC(=O)C2(O)C=CCCC2O)[C@H](O)[C@@H](O)[C@@H]1O)c1ccccc1` (stereo not given in full), the Potency result in assay [1], in assay [2], in assay [3] and in assay [5] was “inactive” each time. Besides, the Potency in assay [4] is 5.19 µM (active).

With `C/C=C/C=C/C1=C2C(=O)C3(C)C4C(C(=O)CC(O)/C=C/C)=C(O1)C1(C)C2C2(C)OC1(O)C4(C)OC23O` (stereo not given), the Potency entry in assay [1], in assay [2], in assay [3] and in assay [5] was “inactive” in each case. The Potency in assay [4] is 5.82 µM (active).

Consider `COc1cccc(OC)c1-c1nc(C(=O)N[C@@H](CC(C)C)C(=O)O)cn1-c1ccnc2cc(Cl)ccc12`, for which the Potency entry in assay [1], in assay [2], in assay [3], in assay [4] and in assay [5] was “inactive” each time.

For `C[C@@H]1O[C@@H](O[C@H]2[C@H](O)[C@@H](O)[C@H](OC(=O)[C@]34CCC(C)(C)C[C@H]3C3=CCC5[C@@]6(C)CC[C@H](O[C@@H]7O[C@H](C(=O)O)[C@@H](O)[C@H](O)[C@H]7O)C(C)(C)C6CC[C@@]5(C)[C@]3(C)CC4)O[C@@H]2CO)[C@H](O)[C@H](O)[C@H]1O` (stereo not given in full), the Potency result in assay [1] and in assay [2] was “inactive” in each case. Further, the activity change, negative = inhibition in assay [3] was -16.1% [at 11.6 µM]. Moreover, the activity change, negative = thiol reactive in assay [4] is 74.8% [at 11.5 µM]. Further, in assay [5], the activity, negative = inhibition was -3.67% [at 11.6 µM].

In the case of `CC(=O)O[C@@H](C[C@@H]1C=C(C)C(=O)O1)[C@H](C)[C@H]1CCC2[C@@]3(C)CC[C@H](O[C@@H]4O[C@H](CO)[C@@H](O)[C@H](O)[C@H]4O[C@@H]4O[C@@H](C)[C@H](O)[C@@H](O)[C@H]4O)C(C)(C)C3CC[C@@]2(C)[C@@]12COC(=O)C2` (stereo not given in full), the Potency result in assay [1] and in assay [2] was “inactive” in each case. In assay [3], the activity change, negative = inhibition is -7.53% [at 11.6 µM]. Also, the activity change, negative = thiol reactive in assay [4] is 32.4% [at 11.5 µM]. Further, the activity, negative = inhibition in assay [5] is -4.12% [at 11.6 µM].

Take `CC(=O)O[C@H]1C[C@@]2(C)[C@@H](CC[C@H]3[C@@]4(C)C=CC(=O)[C@@H](C)[C@@H]4[C@H](OC(C)=O)C(=O)[C@@]32C)/C1=C(\CCC=C(C)C)C(=O)O`: the Potency result in assay [1], in assay [2], in assay [3], in assay [4] and in assay [5] was “inactive” each time.

For the compound `COC1CC(O[C@H]2CC[C@@]3(C)C(=CC[C@]4(O)C3[C@H](O)[C@@H](O)[C@]3(C)[C@@H]([C@H](C)O)CC[C@@]34O)C2)OC(C)C1OC1CC(OC)C(OC2CC(OC)C(OC3OC(C)C(OC4OC(CO)C(O)C(O)C4O)C(OC)C3O)C(C)O2)C(C)O1` (stereo not given in full), the Potency entry in assay [1] and in assay [2] was “inactive” throughout. Also, in assay [3], the activity change, negative = inhibition was 1.06% [at 11.6 µM]. Moreover, in assay [4], the activity change, negative = thiol reactive was 43.2% [at 11.5 µM]. Further, the activity, negative = inhibition in assay [5] was 0% [at 11.6 µM].
